HCMV inh = blocks human cytomegalovirus replication | HFF cells, HCMV-luciferase reporter, 72 h; stronger effect = lower value | activity change, negative = inhibition, % at 57.5 µM | 4.5% of 410,000 active | AID 1259415; in the data active = activity change below about -60%; inconclusive = no clear call, values can overlap the other calls; inactive = above about -39%; note: % is set by controls: 0 for no effect and ±100 for the full control effect
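Two compound doses tested in HFFs infected with HCMV-luciferase, MOI 1 PFU/cell, 72 h at 37C. Lysate luminescence read with OneGlo; data normalized against buffer-only and 10uM Salinomycin inhibitor controls.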
SARS PLP yeast = blocks SARS-CoV papain-like protease in a yeast assay | 0.19% of 330,000 active | Potency, µM (top dose mostly 32.9 µM), without a hit: top-dose activity, positive = growth rescue, usual class: activators | S. cerevisiae expressing SARS-CoV PLpro, growth rescue; calls by dose curve; note: potency is the fitted concentration of half-maximal effect; 0% is about no effect; nearly all actives have a fitted effect of over 55% in size
Lassa entry inh = Lassa virus entry inhibition. Lassa virus pseudotype entry inhibition, cell reporter. Potency, µM (highest dose often 37.9 µM), for inactives: at the top dose activity change, negative = inhibition, most hits filed as inhibitors. 1.2% of 300,000 active. AID 540256; calls by dose curve; tested in HEK293 cells; note: potency is the fitted concentration of half-maximal effect; % is set by controls: 0 for no effect and ±100 for the full control effect; nearly all actives have a fitted effect of over 50% in size
FMDV inh = foot and mouth disease virus antiviral activity | FMDV antiviral cell-based qHTS | Potency, µM (highest dose often 57.9 µM), for the others: at the top dose activity change, negative = inhibition, usual class: inhibitors | 1.2% of 410,000 active; calls by dose curve; tested in HEK293T cells; note: read-out not given here; potency is the fitted concentration of half-maximal effect; % is set by controls: 0 for no effect and ±100 for the full control effect; nearly all actives have a fitted effect of over 45% in size
HCV inhibitor = HCV inhibition; Huh7.5.1 HCVcc-Cre infection, luciferase reporter, 44 h; AID 651820; Potency, µM (top dose mostly 41.8 µM), inactives show at the highest dose activity change, negative = inhibition, usual class: inhibitors; 3.4% of 340,000 active; active = well fitted inhibition curve with a large enough effect; inconclusive = small, poorly fitted or top-dose-only effect, or another doubt; inactive = no such curve, though single readings can be large or run the other way; note: potency is the fitted concentration of half-maximal effect; % is set by controls: 0 for no effect and ±100 for the full control effect
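Seed cells (1,000/well) for 4 h; treat with compound and infect with HCVcc-Cre, moi about 0.5. Incubate 44 h, then detect luciferase activity.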
Marburg entry inh = inhibitors of Marburg virus binding or cell entry; Marburg virus pseudotyped entry inhibition, cell reporter; Potency, µM (highest dose often 37.8 µM), for the others: top-dose activity change, negative = inhibition, usual class: inhibitors; 1.8% of 300,000 active; calls by dose curve; tested in HEK293 cells; note: potency is the fitted concentration of half-maximal effect; % is set by controls: 0 for no effect and ±100 for the full control effect
* hit, by the source's call; [ ] = remark or other dose. The list is not random: actives were taken first. Their share in the collection is about 8%.

CNc1nc(NCc2ccccc2)c2ccccc2n1 was read as HCMV inh 28, SARS PLP yeast -6%, Lassa entry inh inconclusive, FMDV inh -18%, HCV inhibitor 11µM* and Marburg entry inh 4µM*.
Cc1cccc(C(=O)NCC(=O)OCC(=O)N(C)CC(=O)Nc2ccc(F)cc2)c1 was read as HCMV inh -1, SARS PLP yeast 0%, Lassa entry inh 0%, FMDV inh -2%, HCV inhibitor -11%[8.37 µM] and Marburg entry inh 8%.
Cc1ccc(Cn2nc3c(cc2=O)CCc2ccccc2-3)cc1 was read as HCMV inh -10, SARS PLP yeast -1%, FMDV inh 35% and HCV inhibitor 14µM*.
`COC(=O)c1[nH]c2ccc(Br)cc2c1NC(=O)CN1CCN(C2CCCCC2)CC1` gave HCMV inh 13, SARS PLP yeast -1%, Lassa entry inh inconclusive, FMDV inh 32µM*, HCV inhibitor 11µM* and Marburg entry inh 6.5µM*.
`O=c1c(-c2ccccc2)nc2cncnc2n1Cc1ccccc1` gave FMDV inh -14%.
COc1ccc(-c2cc3nc(C)cc(-c4ccc(OC)cc4)n3n2)cc1 was read as HCMV inh 20, SARS PLP yeast -2%, FMDV inh -3% and HCV inhibitor 10µM*.
For CCn1c(N)c(C(=O)Nc2ccccc2C(=O)OC)sc1=S the results were HCMV inh -1, SARS PLP yeast 0%, Lassa entry inh -7%, FMDV inh 12%, HCV inhibitor 10µM* and Marburg entry inh 7%.
For S=C(Nc1ccc(Cl)cc1)c1nc2ccccc2[nH]1 the results were HCMV inh -36, SARS PLP yeast -42%, Lassa entry inh inconclusive, FMDV inh -23%, HCV inhibitor 11µM* and Marburg entry inh inconclusive.
`COc1ccc(NC(=O)c2ccccc2SC)cc1OC` gave HCMV inh 10, SARS PLP yeast 4%, Lassa entry inh 12%, FMDV inh 30%, HCV inhibitor -8% and Marburg entry inh 10%.
Screening O=C(c1cc([N+](=O)[O-])ccc1N1CCOCC1)N1CCN(c2ccccc2)CC1 returned HCMV inh -87* and SARS PLP yeast 0%.
`COC(=O)c1ccc(C(=O)Nc2ccc(C(C)C)cc2N)cc1` gave HCMV inh 12, SARS PLP yeast -4%, Lassa entry inh -25%, FMDV inh 12%, HCV inhibitor -6% and Marburg entry inh 6%[14.2 µM].
`CCCN1C(=O)C(C#N)C(C)=CC1C` (stereo unspecified) gave Marburg entry inh -4%.
O=C(Nc1ccc(Oc2cccc(C(F)(F)F)c2)nc1)c1ccco1 was read as HCMV inh -72*, SARS PLP yeast -4%, Lassa entry inh -20%, FMDV inh inconclusive, HCV inhibitor 10µM* and Marburg entry inh inconclusive.
Screening Fc1ccc(CNc2nc(-c3ccc(Cl)cc3)cc(C(F)(F)F)n2)cc1 returned HCMV inh 3, Lassa entry inh 16%[46.1 µM], FMDV inh -11% and Marburg entry inh -10%[46.1 µM].
For CN1c2ccccc2[C@@]2(O)C(=O)[C@@]1(C)[C@@H]1C=CCC[C@H]12 the results were Marburg entry inh 29%[14.2 µM].
Screening CC1(C)Oc2ccc3ccc(=O)oc3c2/C(=C/NNC(N)=O)C1=O returned HCMV inh -95*, SARS PLP yeast -14%, FMDV inh -14% and HCV inhibitor -14%.
For COc1ccc(OC)c(NS(=O)(=O)c2ccc3[nH]c(=O)[nH]c3c2)c1 the results were HCMV inh -102* and FMDV inh -18%.
`CCc1c(C)nc2cc(-c3cc(OC)cc(OC)c3)nn2c1N1CCCC1` gave HCMV inh inconclusive, SARS PLP yeast -28%, Lassa entry inh -25%, HCV inhibitor inconclusive and Marburg entry inh 3.7µM*.
Fc1ccc([C@H]2CCNC[C@H]2COc2ccc3c(c2)OCO3)cc1 was read as FMDV inh -17% and Marburg entry inh 16µM*.
Screening COc1ccc(C(=O)NCC(=O)N2CCN(c3ccc(F)cc3)CC2)cc1 returned HCMV inh -64*, SARS PLP yeast 1%, Lassa entry inh 6%[46.1 µM], FMDV inh 1%, HCV inhibitor 8% and Marburg entry inh -2%[46.1 µM].
COCCn1c(=N)c(C(=O)NCc2ccco2)cc2c(=O)n3ccccc3nc21 was read as HCMV inh 12, SARS PLP yeast -1%, Lassa entry inh -17%, FMDV inh -13%, HCV inhibitor -29% and Marburg entry inh inconclusive.
`COC(=O)c1cc(OC)c(OC)cc1NCC(=O)Nc1ccc(OC)c(OC)c1` gave HCMV inh -21, SARS PLP yeast 8%, Lassa entry inh 7%, FMDV inh inconclusive, HCV inhibitor inconclusive and Marburg entry inh inconclusive.
For COc1ccc2c(c1OC)c(=O)n1c3ccc(OC(C)C(=O)NCCN4CCOCC4)cc3c3ccnc2c31 (stereo unspecified) the results were HCMV inh -3, SARS PLP yeast -8%, FMDV inh -19% and HCV inhibitor inconclusive.
For O=C1CCCC2=C1[C@H]1O[C@](CCCCN3C(=O)c4ccccc4C3=O)(Cc3ccccc31)O2 the results were Marburg entry inh -2%[14.2 µM].
COc1cc(CN2CCCC(C(=O)N3CCc4ccccc4C3)C2)cc(OC)c1OC (stereo unspecified) was read as HCMV inh -33, FMDV inh inconclusive and HCV inhibitor -15%.
For C=CC[C@H](CC(=O)N(CCO)Cc1ccccc1)C(=O)N[C@H](COC(=O)[C@H](CC=C)CC(=O)OC(C)(C)C)Cc1ccccc1 the results were HCMV inh -27, SARS PLP yeast 9%, FMDV inh 0% and HCV inhibitor 11µM*.
`COc1ccc2c(c1)CO[C@H]([C@H](O)COC(C)=O)[C@H]2C=Cc1ccccc1` gave Marburg entry inh -2%[14.2 µM].
Cc1noc(C)c1S(=O)(=O)N1CCc2nc(-c3ccccc3)c3c(c2C1)CO[C@@H](C)C3 was read as Marburg entry inh -12%[14.2 µM].
Screening Cc1cccnc1-c1cccc2c1OC(CNC(=O)C1CCCc3c1[nH]c1ccccc31)C2 (stereo unspecified) returned FMDV inh 4%.
